POLI inh: qHTS for Inhibitors of Polymerase Iota. DNA polymerase iota (Homo sapiens), Q9UNA4. Pol iota fluorescent replication assay, 10 min. Potency, µM (series often up to 115 µM), hits mostly inhibitors. 1% of 390,000 active
Target sequence (Q9UNA4 whole entry, looked up): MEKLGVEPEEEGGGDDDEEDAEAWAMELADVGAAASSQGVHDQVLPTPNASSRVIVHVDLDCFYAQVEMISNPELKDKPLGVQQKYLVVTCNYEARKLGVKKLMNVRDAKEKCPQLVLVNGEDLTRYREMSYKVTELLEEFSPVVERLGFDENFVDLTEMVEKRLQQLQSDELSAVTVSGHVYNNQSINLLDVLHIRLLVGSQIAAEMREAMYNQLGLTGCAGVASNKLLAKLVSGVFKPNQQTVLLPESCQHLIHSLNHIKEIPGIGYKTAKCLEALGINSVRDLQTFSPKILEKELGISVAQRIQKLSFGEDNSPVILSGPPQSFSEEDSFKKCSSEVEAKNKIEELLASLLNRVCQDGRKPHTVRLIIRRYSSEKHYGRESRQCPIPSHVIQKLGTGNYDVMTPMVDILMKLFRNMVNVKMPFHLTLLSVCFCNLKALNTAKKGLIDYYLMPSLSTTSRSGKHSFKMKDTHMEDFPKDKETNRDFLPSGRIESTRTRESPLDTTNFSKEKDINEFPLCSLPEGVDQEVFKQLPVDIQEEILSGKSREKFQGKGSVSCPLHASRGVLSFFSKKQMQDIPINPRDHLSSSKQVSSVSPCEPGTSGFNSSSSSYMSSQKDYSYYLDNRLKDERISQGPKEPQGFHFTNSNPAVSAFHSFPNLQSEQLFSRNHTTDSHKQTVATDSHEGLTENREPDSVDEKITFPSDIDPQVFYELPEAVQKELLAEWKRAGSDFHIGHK
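Fluorescent replication assay read twice, at 0 min and 10 min after adding 50 nM (final) substrate. Enzyme (10 nM) and compounds were first incubated 15 min at room temperature; enzyme-free buffer wells were negative controls.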
Pol eta inh: qHTS for Inhibitors of Polymerase Eta; DNA polymerase eta (Homo sapiens), Q9Y253; recombinant Pol eta, fluorescent DNA replication assay; Potency, µM (series often up to 114 µM), most hits filed as inhibitors; 1.2% of 390,000 active; AID 588591, 2011
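Fluorescent replication assay: 50 nM final substrate added after a 15 min room-temperature compound preincubation with 10 nM enzyme. Signal taken at 0 min and again at 10 min.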
POLK inh: qHTS for Inhibitors of Polymerase Kappa | Potency, µM (top dose mostly 107 µM), usual class: inhibitors | 0.53% of 400,000 active | purified Pol kappa, fluorescent DNA synthesis assay, 10 min | AID 588579, 2011 | DNA polymerase kappa (Homo sapiens), Q9UBT6
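Kinetic fluorescence readout at 0 and 10 min followed reaction start with substrate at 50 nM final. Beforehand, enzyme (10 nM Pol kappa) stood 15 min with compound at room temperature; buffer-only wells were negative controls.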
POLB inh: qHTS Assay for Inhibitors of DNA Polymerase Beta; P06746; Pol beta primer extension/strand displacement, fluorescence kinetic; Potency, µM (top dose mostly 114 µM), actives largely listed as inhibitors; 1.3% of 340,000 active
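Enzyme-only controls used 10 nM Pol beta; buffer lacking enzyme served as negative control. Compound preincubated 15 min, then 50 nM substrate added; 0 and 10 min reads at room temperature.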
L3MBTL1 inh: qHTS Assay for the Inhibitors of L3MBTL1; 0.66% of 230,000 active; AlphaScreen L3MBTL1–H3K9me1 peptide binding; Lethal(3)malignant brain tumor-like protein 1 (Homo sapiens), Q9Y468; Potency, µM (top dose mostly 57.1 µM), hits mostly inhibitors; AID 485360, 2010; further: nearly all actives have a fitted effect of over 60% in size
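L3MBTL1 (50 nM) pre-complexed 30 min with biotinylated H3(1-15)K9me1 peptide (75 nM), then compounds added for 30 min at room temperature; AlphaScreen streptavidin donor/nickel chelate acceptor beads (10 ug/mL final) read after 30 min dark incubation.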
Of the large screens only hits and unclear results are named; the others gave an inactive call; ! = not active in a repeat. This is a sample that favours compounds with a hit; in the whole collection about 2.4% have one here. The call rests on the fitted dose curve; in most records, active means well fitted curve in the direction sought with a large enough effect; inconclusive means small, poorly fitted or top-dose-only effect, or another doubt; inactive means no such curve, though single readings can be large; an effect the other way counts as inactive or inconclusive.

COc1ccc(N2C(=O)/C(=C/c3ccc(N(C)C)o3)C(=O)NC2=S)cc1	POLI inh inconclusive (no result: L3MBTL1 inh)
Cc1ccnc(-n2c(C)cc(C=C3C(=O)N(C)C(=S)N(C)C3=O)c2C)c1	POLI inh inconclusive
C=C1CCC(O)C/C1=C/C=C1\CCC[C@]2(C)[C@@H]([C@H](C)CCCC(C)C)CC[C@@H]12 (some centres not stated)	none (no result: POLI inh, Pol eta inh, POLB inh, L3MBTL1 inh)
C[C@@H]1O[C@@H](Oc2c(-c3ccc(O)c(O)c3)oc3cc(O)cc(O)c3c2=O)[C@H](O)[C@H](O)[C@H]1O	POLI inh 35.5µM, Pol eta inh inconclusive, POLK inh 44.7µM, L3MBTL1 inh inconclusive (no result: POLB inh)
Cc1cccc2c1=NC(=O)/C(=C/c1c(O)[nH]c(=O)[nH]c1=O)C=2	none
NC(=O)[C@H](Cc1ccccc1)NC(=O)[C@H](Cc1c[nH]c2ccccc12)NC(=O)[C@@H]1CCCN1C(=O)[C@@H](N)Cc1ccc(O)cc1	none (no result: POLI inh, Pol eta inh, POLB inh, L3MBTL1 inh)
CCOC(=O)N1CC(C)N(/[N+]([O-])=N/Oc2ccc([N+](=O)[O-])cc2[N+](=O)[O-])CC1C (configuration not stated)	POLI inh inconclusive (no result: Pol eta inh, POLB inh, L3MBTL1 inh)
Cc1cc(C)cc(N2C(=O)/C(=C\c3ccc(N4CCN(C)CC4)o3)C(=O)NC2=S)c1	POLI inh 31.6µM
CCCCC/C=C\C/C=C\C/C=C\C/C=C\CCCC(=O)O	POLK inh 12.6µM!, L3MBTL1 inh inconclusive (no result: POLI inh, Pol eta inh, POLB inh)
CCC(CC)c1nnc(NC(=O)CC(C)c2ccccc2)s1 (configuration not stated)	none
CCCCn1c(N)c(C(=O)OCCOC)c2nc3ccccc3nc21	none (no result: L3MBTL1 inh)
CC(C)(Oc1ccc(Cl)cc1)C(=O)OCC(=O)N1CCN(c2ccccc2)CC1	none (no result: POLB inh)
C=CCn1c(O)c(/C=C2/C=CC=N2)c(=O)[nH]c1=O	POLI inh 20µM, Pol eta inh inconclusive
CCOC(=O)c1c(-n2c(C)cc(C=C3C(=O)NC(=S)NC3=O)c2C)sc2c1CCCC2	POLI inh inconclusive, Pol eta inh 28.2µM, POLK inh inconclusive, POLB inh 22.4µM
CC1=NNC(=O)C1Br (configuration not stated)	POLI inh 28µM (no result: POLB inh, L3MBTL1 inh)
CC(C)[C@H]1C(=O)N2CCC[C@H]2[C@]2(O)O[C@](NC(=O)[C@@H]3C=C4c5cccc6[nH]cc(c56)C[C@H]4N(C)C3)(C(C)C)C(=O)N12	POLI inh 22.4µM
O=c1c2ccccc2nc(-c2cccs2)n1-c1ccccc1	POLB inh inconclusive
O=C1NC(=O)N(CCc2ccc(F)cc2)C(=O)/C1=C/c1cccs1	POLI inh 22.4µM, POLB inh inconclusive (no result: L3MBTL1 inh)
CCCSP(=S)(OCC)Oc1ccc(Cl)cc1Cl (configuration not stated)	none (no result: POLI inh, Pol eta inh, POLB inh, L3MBTL1 inh)
CCCCCn1c(N)c(C(=O)NCc2cccs2)c2nc3ccccc3nc21	POLI inh 22.4µM
CC(N)C(O)c1ccc(O)c(O)c1 (configuration not stated)	POLK inh 3.2µM! (no result: POLI inh, Pol eta inh, POLB inh, L3MBTL1 inh)
CCN1/C(=C\C=C\C2=[N+](CC)c3ccccc3C2(C)C)C(C)(C)c2ccccc21	POLK inh 17.8µM, POLB inh 25.1µM (no result: POLI inh, L3MBTL1 inh)
Cc1cc(C)cc(N2C(=O)NC(=O)/C(=C\c3cccn3-c3ccc(Cl)cc3)C2=O)c1	POLI inh inconclusive, Pol eta inh 22.4µM
Cc1ccc(N2C(=O)NC(=O)/C(=C\c3ccc(N4CCOCC4)cc3)C2=O)cc1	none
CC1Cc2ccccc2N1C(=O)COC(=O)c1ccc(Cl)nc1 (configuration not stated)	none
O=c1[nH]c(=S)[nH]c(O)c1/C=C1/C=c2ccccc2=N1	POLI inh 28µM, Pol eta inh inconclusive
Cc1cnc2c(C(=O)O)c(Cl)ccc2c1	none (no result: POLI inh, Pol eta inh, POLB inh, L3MBTL1 inh)
CCOC(=O)c1c(C)[nH]c(C)c1S(=O)(=O)N1CCC(C(=O)N2CCN(c3cccc(Cl)c3)CC2)CC1	none (no result: L3MBTL1 inh)
CCC1OC2(C)C(O)C(/C=C/C=C/C=C/c3oc(=O)cc(OC)c3C)OC1(C)C2OC(C)=O (configuration not stated)	none (no result: POLI inh, Pol eta inh, POLB inh, L3MBTL1 inh)
CN(C)CCNC(=S)Nc1ccccc1Cl	none
Cn1cccc1C(=O)OCC(=O)NCc1cccs1	none (no result: POLB inh)

Bioassay records (PubChem BioAssay)
